# Source: PubChem BioAssay (NCI)
# Compounds without any hit were thinned out: in the full panel of roughly 83,000, 20% have a hit.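 For each line, cells grew in 96-well plates with the test compound present at a single concentration for 48 hours.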 Values without a mark were called inactive. The source made the active and inactive calls. How the source made its calls: active means growth percent below 10; inactive means the rest.
# Legend:
# Assay in all cases: NCI-60 one-dose screen, 48 h (100 = growth as untreated, 0 = no growth, -100 = all killed)
# Conditions in all cases: 10 µM unless noted
# HCT-15 colon = system: HCT-15 colon
# HT29 colon = system: HT29 colon
# SNB-75 CNS = system: SNB-75 CNS
# SNB-19 CNS = system: SNB-19 CNS
# U251 CNS = system: U251 CNS
# PC-3 prostate = system: PC-3 prostate
# SK-MEL-5 melanoma = system: SK-MEL-5 melanoma
# UACC-62 melanoma = system: UACC-62 melanoma
# LOX IMVI melanoma = system: LOX IMVI melanoma
# SK-MEL-28 melanoma = system: SK-MEL-28 melanoma
# SK-MEL-2 melanoma = system: SK-MEL-2 melanoma
# EKVX NSCLC = system: EKVX NSCLC
# SN12C renal = system: SN12C renal
# UO-31 renal = system: UO-31 renal
# TK-10 renal = system: TK-10 renal
# ACHN renal = system: ACHN renal
# CAKI-1 renal = system: CAKI-1 renal
# A498 renal = system: A498 renal
# CCRF-CEM leukemia = system: CCRF-CEM leukemia
# MOLT-4 leukemia = system: MOLT-4 leukemia
Structure (SMILES),growth (HCT-15 colon),growth (HT29 colon),growth (SNB-75 CNS),growth (SNB-19 CNS),growth (U251 CNS),growth (PC-3 prostate),growth (SK-MEL-5 melanoma),growth (UACC-62 melanoma),growth (LOX IMVI melanoma),growth (SK-MEL-28 melanoma),growth (SK-MEL-2 melanoma),growth (EKVX NSCLC),growth (SN12C renal),growth (UO-31 renal),growth (TK-10 renal),growth (ACHN renal),growth (CAKI-1 renal),growth (A498 renal),growth (CCRF-CEM leukemia),growth (MOLT-4 leukemia)
O=S(=O)(Nc1ccc(Br)cc1)c1ccc(-c2cnc(C3CC3)o2)cc1,20.8%,13.9%,-6.53% (active),35.3%,24.9%,29.2%,19.2%,23.6%,45.9%,53.5%,33.6%,53%,33.8%,42.3%,64.1%,30.8%,40.6%,-6.87% (active),7.7% (active),15.8%
N/C(=N\c1nc2ccccc2s1)NC(=O)Nc1ccccc1,23.4%,14.3%,31.4%,32.1%,21%,57.1%,32.5%,21%,34.7%,72.3%,30.2%,54%,29%,46.3%,75.3%,55.7%,44.3%,42.7%,12.5%,27.8%
O=C(NCCN1CCOCC1)c1cncnc1Nc1ccc2c(ccn2Cc2ccccn2)c1,105%,102%,82.4%,95.5%,99.7%,101%,101%,94.6%,101%,108%,110%,104%,93.7%,88.5%,98.7%,107%,92.4%,101%,121%,104%
COc1ccccc1/C=C/C1=C(C)CCC(c2ccccc2OC)C1C (stereo not given),9.57% (active),5.56% (active),42.2%,19.6%,15.4%,-33.2% (active),-13.3% (active),10%,7.24% (active),49.8%,-7.95% (active),35%,28%,4.1% (active),41.1%,13%,2.23% (active),-4.12% (active),-9.01% (active),4.37% (active)
COc1ccc(-c2cc(-c3ccc(Nc4nc(Nc5ccc(Cl)cc5)nc(Nc5ccc(Cl)cc5)n4)cc3)no2)cc1,76.1%,78.9%,89.1%,107%,62.4%,60.5%,73%,101%,76.3%,89.7%,58.1%,76.3%,94%,65.3%,108%,83.6%,83.3%,86.8%,38.9%,9.97% (active)
O=C1/C(=C/c2cccc([N+](=O)[O-])c2)COc2ccc(O)c(O)c21,-3.34% (active),-12% (active),7.32% (active),-47.3% (active),-89% (active),-38.9% (active),16.7%,-83.3% (active),-93.6% (active),-48.3% (active),-25.4% (active),34.7%,-71.3% (active),-98.8% (active),-48.5% (active),-98.4% (active),-67.5% (active),99.7%,0.148% (active),-1.81% (active)
CC1=C(C(=O)OCc2ccccc2)C(c2ccc3c(c2)OCO3)n2c(nc3ccccc32)N1 (stereo not given),30.4%,14.4%,-6.67% (active),41.6%,36.3%,41.1%,25.5%,46.2%,34.6%,61.8%,47.8%,64.4%,47.6%,51.1%,65.6%,38.4%,34.3%,-10.2% (active),24.9%,37.1%
CCN1C(=O)N(CC)C2C1NN=c1s/c(=C\c3ccc(F)cc3)c(=O)n12 (stereo not given),13.9%,3.48% (active),-1.81% (active),28%,9.98% (active),25.4%,16.8%,28.8%,20%,63%,55.3%,56.3%,31.5%,41.7%,64.8%,35.2%,33%,23.4%,4.82% (active),14.3%
COc1cc(C(=O)c2c(-c3ccccc3)oc3ccccc23)cc(OC)c1O,32.1%,109%,-1.53% (active),32.8%,25.6%,43.9%,16.4%,35.2%,37.2%,66%,50.9%,51.3%,43.9%,51.9%,78.4%,41.7%,32.7%,1.19% (active),13.9%,28.6%
O=C(O)c1nn(-c2ccc(Cl)cc2)nc1N1CCCC1,92.2%,104%,85.7%,103%,92.3%,95.4%,96.4%,99.6%,93.6%,105%,102%,88.3%,101%,79.9%,133%,99.4%,97.6%,74.3%,100%,97.5%
Nc1nc(=O)n([C@H]2CC=C(CO)O2)cc1F,101%,91.9%,102%,96.3%,95%,92.1%,100%,92.4%,92.5%,105%,102%,110%,96.8%,91.5%,99.3%,110%,94.6%,75.8%,103%,90.5%
COc1cc2c(c(OC)c1OC)C(=O)CC(c1cccc(C(=O)Nc3ccc(Br)cc3)c1)O2 (stereo not given),57.9%,75%,51.1%,80.2%,83.4%,5.38% (active),22.3%,40.9%,57.9%,74.5%,60.3%,63.5%,51.1%,40.3%,75.2%,63.9%,62%,40.3%,9.34% (active),-0.848% (active)
CC1OC(C(=O)N2CCN(CCO)CC2)CC1COC1CCCCC1 (stereo not given),102% [50 µM],106% [50 µM],88.3% [50 µM],93.9% [50 µM],99.4% [50 µM],92.3% [50 µM],95.8% [50 µM],87.7% [50 µM],96.4% [50 µM],106% [50 µM],107% [50 µM],99.8% [50 µM],92.1% [50 µM],70.4% [50 µM],129% [50 µM],94.3% [50 µM],85.3% [50 µM],126% [50 µM],106% [50 µM],97.1% [50 µM]
O=C(/C=C/c1cccc([N+](=O)[O-])c1)c1ccc(Nc2nc(Nc3ccc(F)cc3)nc(Nc3ccc(Cl)cc3)n2)cc1,83.9%,88%,106%,100%,81.1%,88.5%,87.6%,93.9%,84.2%,97.1%,70%,79.5%,88.3%,79.8%,141%,92%,91.4%,110%,43.6%,3.89% (active)
